Screening data as filed in PubChem BioAssay.
D2 ag-1: Beta-Arrestin HTS for Positive Allosteric Modulators of the Human D2 Dopamine Receptor: Agonists; D(2) dopamine receptor (Homo sapiens), P14416; DiscoveRx PathHunter D2 beta-arrestin, luminescence, 90 min; 100% = 57 uM dopamine signal; activation, % (concentration not given with the values); 360,000 compounds, 0.084% hits; AID 624465, 2012; in the data active means activation above about 40%; inconclusive means between about 15% and that limit
Target sequence (P14416 whole entry, looked up): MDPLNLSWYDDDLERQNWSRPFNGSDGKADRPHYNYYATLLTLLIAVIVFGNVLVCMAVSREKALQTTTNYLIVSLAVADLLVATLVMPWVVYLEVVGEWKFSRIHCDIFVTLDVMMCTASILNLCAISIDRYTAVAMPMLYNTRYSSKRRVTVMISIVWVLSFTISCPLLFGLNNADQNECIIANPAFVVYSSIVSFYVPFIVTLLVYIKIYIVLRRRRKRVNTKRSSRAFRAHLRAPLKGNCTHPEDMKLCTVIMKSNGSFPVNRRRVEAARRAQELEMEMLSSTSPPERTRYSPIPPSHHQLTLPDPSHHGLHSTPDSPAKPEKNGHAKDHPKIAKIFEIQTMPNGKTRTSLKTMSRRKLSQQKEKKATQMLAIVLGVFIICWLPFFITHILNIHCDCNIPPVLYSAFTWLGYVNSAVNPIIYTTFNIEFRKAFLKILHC
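Agonist mode: compounds alone added to overnight-plated D2 PathHunter cells for 90 min at 37 C, with 57 uM final dopamine (EC100) defining full response. Beta-arrestin recruitment detected by chemiluminescent reagent, read after 1 h at ambient temperature.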
D2 ag-2: HTS Assay for Allosteric Agonists of the Human D2 Dopamine Receptor: Primary Screen for Agonists; HEK293 T-REx D2 cells, calcium flux agonist mode; activation, % at 2 µM; 340,000 compounds, 0.53% hits; AID 485358, 2010;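 active means activation over 3 SD above normal in the single-dose calcium agonist read, cut at about 30% in these data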; further: 0% is about no effect
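Tetracycline-induced HEK293 T-REx cells with force-coupled D2 receptor, plated overnight at 30 C, loaded with no-wash calcium dye. After a 10 s baseline, compound was pin-added and calcium flux read kinetically for 180 s; calcium rises flagged agonists.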
D2 PAM-1: HTS Assay for Positive Allosteric Modulators of the Human D2 Dopamine Receptor: Primary Screen for Potentiators; HEK293 T-REx D2, calcium flux, EC20 dopamine potentiation; potentiation, % at 10 µM; 340,000 compounds, 0.34% hits; AID 485347, 2010;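 active means potentiation over 3 SD above the plate norm, cut at about 30% in these data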; further: 0% is about no effect
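Cells plated with tetracycline inducer and held overnight at 30 C; calcium dye loaded 30–90 min at room temperature; baseline taken, compound added and read 180 s; EC20 dopamine then added and read 180 s.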
D2 antag: HTS Assay for Allosteric Antagonists of the Human D2 Dopamine Receptor: Primary Screen for Antagonists; inhibition, % at 10 µM; HEK293 TREx D2 cells, calcium flux, dopamine EC80; D(2) dopamine receptor (Homo sapiens), P14416; 340,000 compounds, 2% hits; in the data active means inhibition above about 30%; inactive means below that, where a call was filed; further: 0% is about no effect
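Antagonism is scored as inhibition of an EC80 dopamine-evoked calcium signal in a force-coupled, tetracycline-inducible HEK293 T-REx D2 line, with compound present 180 s before agonist.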
D2 PAM-2: Beta-Arrestin HTS for Positive Allosteric Modulators of the Human D2 Dopamine Receptor: Potentiators; D(2) dopamine receptor (Homo sapiens), P14416; DiscoveRx D2 beta-arrestin cells, luminescence, 90 min; 100% = 57 uM dopamine signal; potentiation, % (concentration not given with the values); 360,000 compounds, 0.23% hits; AID 624464, 2012; in the data active means potentiation above about 50%; inconclusive means mostly about 30% to 49%
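PathHunter D2 cells, attached overnight at 37 deg C, received compound in DMSO plus dopamine at EC20 (50 nM final) for 90 min at 37 deg C. Beta-arrestin recruitment was read as luminescence after 1 h with detection reagent at ambient temperature.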
Starred values were filed as active, the others as inactive; ? = inconclusive; / = not tested or not shown; ! = a repeat was not active. The list is not random: actives were taken first. Their share in the collection is about 2.4%.

SMILES	D2 ag-1	D2 ag-2	D2 PAM-1	D2 antag	D2 PAM-2
CSc1ccccc1NC(=O)Nc1ccc(F)c(Cl)c1	1.2	0.8	-20.8	42.8*	-14.7
Cc1cccc(/C(N)=N/OC(=O)c2cccs2)c1	?	/	/	/	111.9*
CCCN(C(=O)CSc1nnc(-c2ccc3c(c2)OCO3)o1)C1CCS(=O)(=O)C1 (configuration not stated)	-3.1	/	/	/	-7.8
O=C(NC1CCN(Cc2ccc(Cl)c(Cl)c2)CC1)c1ccccc1	2.5	-2.1	-29.3	81.0*	-37.2
CC(C)=CCN1CCNC(=O)C1CC(=O)NCc1nc(C)c(C)s1 (configuration not stated)	-3.0	0.8	-3.0	21.3	-7.1
O=c1cc(CN2CCN(Cc3ccccc3)CC2)c2ccc(O)cc2o1	-4.9	-0.6	-18.9	4.3	-24.2
CCOC(=O)c1cc(C)nc(SC)c1C#N	4.4	0.6	9.5	30.7*	1.5
Cn1c(CNc2ccc(F)cc2)nc2ccccc21	0.1	0.1	-0.4	-7.0	-7.5
O=C(N/N=C/c1cccnc1)c1cc(-c2ccccc2Cl)nc2ccccc12	0.8	1.3	7.6	3.4	-1.0
Cc1ccc(-c2nc(CS(=O)CC(=O)NCCN(CC(C)C)CC(C)C)c(C)o2)cc1 (configuration not stated)	-1.2	-0.8	105.9*	1.2	-3.5
C=CCn1c(=NC(=O)c2ccccc2[N+](=O)[O-])sc2cc(S(C)(=O)=O)ccc21	?	-1.4	13.5	2.5	71.1*
O=C(NCCCN1CCCCC1)c1cc(Sc2ccc(Cl)cc2)nc2ccccc12	/	-0.5	-28.3	/	/
Cc1ccc(-c2nnc(SCC(=O)NNC(=O)COc3cccc4ccccc34)n2C)cc1	/	-1.3	-11.8	-0.2	/
CCc1ccccc1OCCCN1CCCC1	7.3	/	-13.3	/	-3.9
CC1CCN(C(=O)c2cc(S(=O)(=O)N3CCCCC3)c[nH]2)CC1	-4.3	0.7	-5.6	-10.8	3.7
CSCCC(NS(=O)(=O)c1ccccc1F)C(=O)N1CCCCCC1 (configuration not stated)	4.2	0.5	19.9	43.6*	-5.5
Cc1ccc(C2=CC(=O)CC(C)(C)C2)cc1	-2.6	-0.7	10.2	-13.7	-12.1
C=CCC1(O)C(=O)N2C(=C1C(=O)N1CCOCC1)c1ccccc1CC2(C)C (configuration not stated)	-2.1	0.6	-6.7	44.8*	-6.1
O=C(O)c1ccc(N/N=C/c2ccc(-c3cccc(Cl)c3)o2)cc1	12.1	/	/	/	2.8
NC(=O)CC(NC(=O)Cc1cccc2ccccc12)c1ccc(NC2CCN(Cc3ccccc3)CC2)c([N+](=O)[O-])c1 (configuration not stated)	-3.0	0.0	-2.6	32.1*	-15.5
O=S(=O)(c1ccc(-c2csc(-c3cccnc3)n2)cc1)N1CCCCC1	3.8	1.1	-4.3	36.7*	16.2
CC(NC(=O)c1ccco1)C(=O)NC(C)c1cc(F)c(Cl)cc1Cl (configuration not stated)	-4.6	1.2	30.4*	-2.7	-19.2
COCCNCC1C(Oc2ccc(Cl)cc2)C(=O)N1c1ccccc1C (configuration not stated)	1.3	0.8	-34.2	50.4*	-22.5
Cc1nn(CCC(=O)N2CCN(c3ccccc3)CC2)c(C)c1S(=O)(=O)N1CCCC1	/	-0.3	2.5	/	/
Cc1nn(C)c(Sc2ccccc2N)c1[N+](=O)[O-]	44.5*	0.1	1.1	-8.8	0.6
SMILES	D2 ag-1	D2 ag-2	D2 PAM-1	D2 antag	D2 PAM-2
CCOC(=O)N1CCC(NC(=O)c2ccc(Cl)cc2)CC1	-4.5	0.3	-6.3	2.4	-13.1
O=C(Cc1cccs1)NCc1ccncc1	-4.9	-0.6	2.6	58.0*	1.3
O=C(Cn1nc(C(F)(F)F)c2c1CCCC2)Nc1ccc2c(c1)OCO2	-3.6	0.5	31.8*	-6.3	-12.4
CCC(=O)N1CCc2cc(S(=O)(=O)CCC(=O)Nc3ccc(CC)cc3)ccc21	0.0	0.7	0.0	2.4	-1.2
Cc1ccc(NC(=O)c2ccccc2N2C(=O)C3C4C=CC(C5CC45)C3C2=O)cc1C (configuration not stated)	-7.5	-0.2	-3.5	7.4	-17.7
C=CCNCCOc1c(C)cc(C)cc1Cl	-1.1	-0.3	-22.4	31.6*	-28.7
Cc1ccc(N=c2c([N+](=O)[O-])nn(-c3ccccc3)n2O)c(C)c1	9.8	0.8	10.1	7.4	55.2*
COc1ccc(NC(=O)CNC(=O)Cc2ccccc2)cc1	5.8	-1.8	32.0*	8.1	-0.4
Cc1ccc(C(=O)Oc2oc(-c3ccccc3)nc2C=Nc2ccc(N(C)C)cc2)cc1	-0.8	-1.8	38.8*	-7.6	-17.8
Cc1ccc(S(=O)(=O)/N=C2/C=C(C3C(=O)CC(C)(C)CC3=O)C(=O)c3ccccc32)cc1	10.5	-0.4	0.5	5.8	110.1*
CC(C)(C)OC(=O)N1CCC(CC2CC(c3cccc(Br)c3)=NO2)(C(=O)NCC2CCCCC2)CC1 (configuration not stated)	-1.6	0.4	-6.8	-14.9	-7.9
Cc1ccc2c(c1)-c1onc(C(=O)N3CCN(c4cc(Cl)ccc4C)CC3)c1CO2	/	-0.3	0.4	/	/
COc1cccc(-c2c(C(=O)N/N=C(\C)c3ccncc3)nnn2-c2nonc2N)c1	2.7	0.3	-5.5	-10.3	-10.2
N/C(=N\OC(=O)c1ccc(Br)cc1)c1ccncc1	41.6*	0.1	1.8	25.8	52.0*
COc1ccc(CCN=CC2=C(O)CC(C)(C)CC2=O)cc1	-1.9	-0.5	2.8	31.4*	9.3
COc1ccc([C@H]2CC(=O)C=C(c3cccc(CO)c3)C2)cc1OC	0.5	0.8	-4.2	6.4	-3.5
CCOC(=O)c1cc(C(C)(C)C)nc(SC)c1C#N	-6.3	-0.7	7.4	-17.0	-15.5
NC(=O)c1ccc(/C=N/O)[n+](Cc2ccccc2)c1	-2.9	0.1	-6.2	-1.1	-12.7
CC(C)C(=O)Nc1ccc(N2CCCC2)c(Cl)c1	-1.3	1.0	-4.8	13.7	-12.1
Cc1ccccc1NS(=O)(=O)c1cc2c(cc1C)NC(=O)CO2	-2.3	6.3	13.7	10.7	-0.1
Cc1cccc(C)c1NC(=O)CN1C(=O)C2CC=CCC2C1=O (configuration not stated)	-5.6	0.0	-4.2	56.9*	1.0
